Test results as given in ChEMBL document CHEMBL1961873, “Compounds: GSK PKIS; Assays: Nanosyn kinase panel” (2012).

What was measured:
[1] = molecular target: High affinity nerve growth factor receptor (Homo sapiens) (UniProt P04629); conditions: at 1 µM;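 also: each value is the mean percent inhibition of TRKA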
[2] = molecular target: BDNF/NT-3 growth factors receptor (Homo sapiens) (UniProt Q16620); conditions: at 0.1 µM
[3] = molecular target: BDNF/NT-3 growth factors receptor (Homo sapiens) (UniProt Q16620); conditions: at 1 µM
[4] = molecular target: NT-3 growth factor receptor (Homo sapiens) (UniProt Q16288); conditions: at 0.1 µM
[5] = molecular target: NT-3 growth factor receptor (Homo sapiens) (UniProt Q16288); conditions: at 1 µM
[6] = molecular target: T1, Tyrosine-protein kinase TXK (Homo sapiens) (UniProt P42681); conditions: at 0.1 µM
T1 sequence (whole entry): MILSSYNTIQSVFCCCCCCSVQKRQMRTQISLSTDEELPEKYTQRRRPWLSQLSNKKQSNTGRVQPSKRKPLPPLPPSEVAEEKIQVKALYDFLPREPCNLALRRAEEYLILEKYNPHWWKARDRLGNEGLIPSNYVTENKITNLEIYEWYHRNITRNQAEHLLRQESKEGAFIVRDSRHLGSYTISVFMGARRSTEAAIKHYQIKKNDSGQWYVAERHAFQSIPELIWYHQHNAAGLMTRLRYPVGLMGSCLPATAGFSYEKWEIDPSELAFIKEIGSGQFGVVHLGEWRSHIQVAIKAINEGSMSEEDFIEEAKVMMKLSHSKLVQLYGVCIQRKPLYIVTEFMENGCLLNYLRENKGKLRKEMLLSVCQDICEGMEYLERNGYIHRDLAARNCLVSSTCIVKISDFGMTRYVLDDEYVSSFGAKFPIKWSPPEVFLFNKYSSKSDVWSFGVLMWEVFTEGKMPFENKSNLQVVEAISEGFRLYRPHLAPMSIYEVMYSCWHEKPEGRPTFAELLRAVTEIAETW

[7] = molecular target: T1, Tyrosine-protein kinase TXK (Homo sapiens); conditions: at 1 µM
[8] = molecular target: Non-receptor tyrosine-protein kinase TYK2 (Homo sapiens) (UniProt P29597); conditions: at 0.1 µM;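 also: each value is a mean of the inhibition readings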
[9] = molecular target: T2, Dual specificity protein kinase TTK (Homo sapiens) (UniProt P33981); conditions: at 1 µM;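 also: reported figures are mean TTK inhibition at 1 µM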
T2 sequence (whole entry): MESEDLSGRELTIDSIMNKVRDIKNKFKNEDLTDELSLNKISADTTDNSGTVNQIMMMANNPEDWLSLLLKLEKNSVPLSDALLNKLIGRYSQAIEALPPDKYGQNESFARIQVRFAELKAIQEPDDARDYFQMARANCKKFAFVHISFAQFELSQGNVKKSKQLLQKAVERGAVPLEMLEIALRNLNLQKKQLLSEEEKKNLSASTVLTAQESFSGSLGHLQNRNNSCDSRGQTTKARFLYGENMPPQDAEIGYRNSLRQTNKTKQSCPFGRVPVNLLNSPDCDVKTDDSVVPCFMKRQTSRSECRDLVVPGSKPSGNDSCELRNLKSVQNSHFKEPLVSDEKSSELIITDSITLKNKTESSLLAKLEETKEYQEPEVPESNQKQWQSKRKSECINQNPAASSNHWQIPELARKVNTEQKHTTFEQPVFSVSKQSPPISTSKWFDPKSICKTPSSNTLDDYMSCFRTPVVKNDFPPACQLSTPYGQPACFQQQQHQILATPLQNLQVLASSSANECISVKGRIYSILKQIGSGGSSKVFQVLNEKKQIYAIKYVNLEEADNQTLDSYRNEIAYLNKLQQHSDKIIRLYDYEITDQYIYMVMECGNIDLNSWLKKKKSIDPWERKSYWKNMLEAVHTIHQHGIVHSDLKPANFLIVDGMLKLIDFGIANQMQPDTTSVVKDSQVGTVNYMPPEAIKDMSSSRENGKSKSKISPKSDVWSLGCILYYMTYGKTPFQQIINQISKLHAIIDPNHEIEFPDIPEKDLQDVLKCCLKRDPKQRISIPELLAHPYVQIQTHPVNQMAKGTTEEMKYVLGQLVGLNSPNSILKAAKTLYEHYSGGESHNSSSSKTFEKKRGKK

[10] = molecular target: T3, Aurora kinase A (Homo sapiens) (UniProt O14965); conditions: at 0.1 µM
T3 sequence (whole entry): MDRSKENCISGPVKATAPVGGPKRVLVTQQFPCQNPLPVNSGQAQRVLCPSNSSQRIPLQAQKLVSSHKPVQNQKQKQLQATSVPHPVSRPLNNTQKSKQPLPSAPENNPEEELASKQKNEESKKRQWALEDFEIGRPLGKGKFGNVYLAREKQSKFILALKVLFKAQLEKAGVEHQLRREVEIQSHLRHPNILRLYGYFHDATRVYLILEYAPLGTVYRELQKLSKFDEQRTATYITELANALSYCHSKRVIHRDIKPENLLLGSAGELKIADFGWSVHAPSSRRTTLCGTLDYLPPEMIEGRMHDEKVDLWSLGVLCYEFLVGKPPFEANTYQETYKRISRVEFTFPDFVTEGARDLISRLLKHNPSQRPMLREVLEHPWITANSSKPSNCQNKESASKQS

[11] = molecular target: T3, Aurora kinase A (Homo sapiens); conditions: at 1 µM
[12] = molecular target: Aurora kinase B (Homo sapiens) (UniProt Q96GD4); conditions: at 0.1 µM
[13] = molecular target: Aurora kinase B (Homo sapiens) (UniProt Q96GD4); conditions: at 1 µM
[14] = molecular target: T4, Aurora kinase C (Homo sapiens) (UniProt Q9UQB9); conditions: at 1 µM
T4 sequence (whole entry): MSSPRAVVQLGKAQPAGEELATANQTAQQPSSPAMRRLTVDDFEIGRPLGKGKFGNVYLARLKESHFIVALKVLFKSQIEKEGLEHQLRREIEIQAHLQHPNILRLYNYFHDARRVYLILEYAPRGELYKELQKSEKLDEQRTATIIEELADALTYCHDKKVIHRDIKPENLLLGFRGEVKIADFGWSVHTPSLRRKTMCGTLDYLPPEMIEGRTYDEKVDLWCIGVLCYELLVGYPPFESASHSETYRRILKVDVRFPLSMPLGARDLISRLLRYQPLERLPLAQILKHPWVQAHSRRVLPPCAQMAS

[15] = molecular target: Serine/threonine-protein kinase 10 (Homo sapiens) (UniProt O94804); conditions: at 0.1 µM
[16] = molecular target: Serine/threonine-protein kinase 10 (Homo sapiens) (UniProt O94804); conditions: at 1 µM
[17] = molecular target: T5, Mitogen-activated protein kinase kinase kinase kinase 2 (Homo sapiens) (UniProt Q12851); conditions: at 0.1 µM
T5 sequence (whole entry): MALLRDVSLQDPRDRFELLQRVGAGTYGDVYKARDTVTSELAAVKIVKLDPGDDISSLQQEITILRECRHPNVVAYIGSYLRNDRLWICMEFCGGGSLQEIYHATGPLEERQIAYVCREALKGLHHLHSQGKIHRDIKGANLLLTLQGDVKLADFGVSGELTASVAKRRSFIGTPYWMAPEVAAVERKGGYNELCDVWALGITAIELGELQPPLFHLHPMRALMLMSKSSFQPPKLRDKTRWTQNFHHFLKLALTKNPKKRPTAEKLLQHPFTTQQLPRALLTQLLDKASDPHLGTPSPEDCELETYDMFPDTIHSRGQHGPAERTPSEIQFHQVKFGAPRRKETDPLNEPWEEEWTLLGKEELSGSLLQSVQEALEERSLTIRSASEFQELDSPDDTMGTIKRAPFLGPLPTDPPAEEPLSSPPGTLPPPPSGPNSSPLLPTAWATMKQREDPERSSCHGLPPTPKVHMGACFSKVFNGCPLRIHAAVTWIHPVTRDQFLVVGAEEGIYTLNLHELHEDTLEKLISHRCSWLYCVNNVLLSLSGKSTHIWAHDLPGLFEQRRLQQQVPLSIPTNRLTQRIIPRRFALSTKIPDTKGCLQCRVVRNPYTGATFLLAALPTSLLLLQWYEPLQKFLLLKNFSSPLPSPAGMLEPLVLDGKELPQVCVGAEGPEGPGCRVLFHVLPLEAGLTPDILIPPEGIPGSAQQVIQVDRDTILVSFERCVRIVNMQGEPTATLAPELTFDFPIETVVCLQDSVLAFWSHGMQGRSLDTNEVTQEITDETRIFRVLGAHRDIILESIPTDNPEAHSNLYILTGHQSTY

[18] = molecular target: T5, Mitogen-activated protein kinase kinase kinase kinase 2 (Homo sapiens); conditions: at 1 µM
[19] = molecular target: Mitogen-activated protein kinase kinase kinase kinase 4 (Homo sapiens) (UniProt O95819); conditions: at 0.1 µM
[20] = molecular target: T4, Aurora kinase C (Homo sapiens); conditions: at 0.1 µM

Sequence of Aurora kinase B (Homo sapiens) (Q96GD4 whole entry): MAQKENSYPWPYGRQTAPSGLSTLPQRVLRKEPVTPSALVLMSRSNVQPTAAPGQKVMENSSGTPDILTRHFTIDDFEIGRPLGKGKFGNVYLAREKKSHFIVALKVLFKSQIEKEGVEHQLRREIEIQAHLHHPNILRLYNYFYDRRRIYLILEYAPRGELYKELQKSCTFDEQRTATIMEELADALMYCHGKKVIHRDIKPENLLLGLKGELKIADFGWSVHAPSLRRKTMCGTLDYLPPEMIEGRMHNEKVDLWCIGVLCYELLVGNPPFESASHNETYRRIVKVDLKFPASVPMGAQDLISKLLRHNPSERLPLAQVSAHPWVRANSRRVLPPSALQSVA
Sequence of NT-3 growth factor receptor (Homo sapiens) (Q16288 32-839 limits assumed): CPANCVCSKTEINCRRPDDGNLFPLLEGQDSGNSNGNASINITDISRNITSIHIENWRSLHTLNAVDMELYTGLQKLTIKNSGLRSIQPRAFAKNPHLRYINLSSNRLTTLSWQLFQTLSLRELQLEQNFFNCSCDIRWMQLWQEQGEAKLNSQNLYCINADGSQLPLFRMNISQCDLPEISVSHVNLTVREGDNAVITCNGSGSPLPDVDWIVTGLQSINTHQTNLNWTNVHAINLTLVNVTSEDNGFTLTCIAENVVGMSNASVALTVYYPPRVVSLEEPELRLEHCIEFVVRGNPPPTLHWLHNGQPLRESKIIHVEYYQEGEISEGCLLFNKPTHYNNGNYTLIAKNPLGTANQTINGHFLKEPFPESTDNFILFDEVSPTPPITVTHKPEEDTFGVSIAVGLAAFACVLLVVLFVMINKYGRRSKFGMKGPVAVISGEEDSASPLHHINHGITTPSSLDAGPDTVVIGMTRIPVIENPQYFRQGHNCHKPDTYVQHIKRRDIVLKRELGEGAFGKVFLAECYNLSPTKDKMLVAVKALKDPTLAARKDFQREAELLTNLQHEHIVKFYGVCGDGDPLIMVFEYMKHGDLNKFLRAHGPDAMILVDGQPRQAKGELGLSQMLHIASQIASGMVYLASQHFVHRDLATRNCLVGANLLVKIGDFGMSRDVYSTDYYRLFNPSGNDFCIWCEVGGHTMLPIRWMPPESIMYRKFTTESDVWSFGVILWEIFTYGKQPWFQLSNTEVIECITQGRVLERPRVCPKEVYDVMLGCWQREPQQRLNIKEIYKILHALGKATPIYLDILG
Sequence of Non-receptor tyrosine-protein kinase TYK2 (Homo sapiens) (P29597 whole entry): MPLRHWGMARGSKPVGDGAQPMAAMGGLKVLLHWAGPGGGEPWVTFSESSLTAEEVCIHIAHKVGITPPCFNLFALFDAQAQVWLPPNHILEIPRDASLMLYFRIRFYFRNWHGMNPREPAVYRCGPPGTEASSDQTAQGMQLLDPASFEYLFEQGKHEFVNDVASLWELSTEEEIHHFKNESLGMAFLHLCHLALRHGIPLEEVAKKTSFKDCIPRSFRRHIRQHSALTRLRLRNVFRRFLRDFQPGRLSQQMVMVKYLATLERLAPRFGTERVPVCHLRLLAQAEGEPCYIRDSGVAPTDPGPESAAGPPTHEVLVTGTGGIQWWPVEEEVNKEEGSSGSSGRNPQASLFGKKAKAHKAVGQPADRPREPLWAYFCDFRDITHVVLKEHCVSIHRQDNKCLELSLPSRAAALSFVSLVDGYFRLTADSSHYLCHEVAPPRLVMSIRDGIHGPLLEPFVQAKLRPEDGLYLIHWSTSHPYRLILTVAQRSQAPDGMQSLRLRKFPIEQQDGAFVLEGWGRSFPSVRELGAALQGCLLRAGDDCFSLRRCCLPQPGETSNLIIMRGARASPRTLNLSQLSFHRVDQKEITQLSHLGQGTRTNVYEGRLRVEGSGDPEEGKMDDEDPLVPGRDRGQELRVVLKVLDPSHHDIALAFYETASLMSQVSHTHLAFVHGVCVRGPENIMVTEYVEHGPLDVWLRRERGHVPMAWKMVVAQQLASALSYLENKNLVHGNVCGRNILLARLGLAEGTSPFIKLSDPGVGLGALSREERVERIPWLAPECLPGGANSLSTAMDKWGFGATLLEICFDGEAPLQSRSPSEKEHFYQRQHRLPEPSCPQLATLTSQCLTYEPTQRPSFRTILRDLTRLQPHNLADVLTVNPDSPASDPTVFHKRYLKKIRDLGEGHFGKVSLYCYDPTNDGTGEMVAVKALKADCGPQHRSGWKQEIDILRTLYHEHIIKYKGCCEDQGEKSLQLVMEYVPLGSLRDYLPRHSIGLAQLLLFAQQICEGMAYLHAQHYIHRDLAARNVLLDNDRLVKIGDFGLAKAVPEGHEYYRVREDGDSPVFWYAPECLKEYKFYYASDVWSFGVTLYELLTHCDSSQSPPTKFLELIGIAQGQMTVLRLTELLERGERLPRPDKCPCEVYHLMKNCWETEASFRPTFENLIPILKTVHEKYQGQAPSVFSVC
Sequence of Serine/threonine-protein kinase 10 (Homo sapiens) (O94804 whole entry, looked up): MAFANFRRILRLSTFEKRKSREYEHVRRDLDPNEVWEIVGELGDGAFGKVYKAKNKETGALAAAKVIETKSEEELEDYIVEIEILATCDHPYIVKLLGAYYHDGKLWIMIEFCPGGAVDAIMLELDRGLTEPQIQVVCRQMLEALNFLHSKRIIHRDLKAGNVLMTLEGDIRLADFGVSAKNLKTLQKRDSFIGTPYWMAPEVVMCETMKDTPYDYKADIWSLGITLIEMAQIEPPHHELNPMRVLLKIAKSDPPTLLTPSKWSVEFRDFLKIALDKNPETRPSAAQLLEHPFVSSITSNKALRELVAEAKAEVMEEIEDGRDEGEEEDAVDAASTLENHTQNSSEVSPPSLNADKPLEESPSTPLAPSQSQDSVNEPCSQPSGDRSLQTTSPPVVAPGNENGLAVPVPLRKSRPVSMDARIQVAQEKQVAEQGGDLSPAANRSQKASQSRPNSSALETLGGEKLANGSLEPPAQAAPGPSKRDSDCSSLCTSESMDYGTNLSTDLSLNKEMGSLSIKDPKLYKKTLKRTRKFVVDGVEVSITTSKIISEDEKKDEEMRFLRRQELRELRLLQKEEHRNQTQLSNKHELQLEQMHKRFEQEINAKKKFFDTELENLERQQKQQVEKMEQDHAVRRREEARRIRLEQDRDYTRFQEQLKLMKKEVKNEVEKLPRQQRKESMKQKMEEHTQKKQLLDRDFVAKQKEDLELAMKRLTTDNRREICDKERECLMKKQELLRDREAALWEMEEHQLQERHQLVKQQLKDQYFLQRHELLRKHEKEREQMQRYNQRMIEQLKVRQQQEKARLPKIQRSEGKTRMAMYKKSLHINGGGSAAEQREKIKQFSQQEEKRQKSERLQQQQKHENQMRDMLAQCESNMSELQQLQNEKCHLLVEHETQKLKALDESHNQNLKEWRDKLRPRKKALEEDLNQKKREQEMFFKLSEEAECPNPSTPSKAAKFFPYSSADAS
Sequence of High affinity nerve growth factor receptor (Homo sapiens) (P04629 33-796 limits assumed): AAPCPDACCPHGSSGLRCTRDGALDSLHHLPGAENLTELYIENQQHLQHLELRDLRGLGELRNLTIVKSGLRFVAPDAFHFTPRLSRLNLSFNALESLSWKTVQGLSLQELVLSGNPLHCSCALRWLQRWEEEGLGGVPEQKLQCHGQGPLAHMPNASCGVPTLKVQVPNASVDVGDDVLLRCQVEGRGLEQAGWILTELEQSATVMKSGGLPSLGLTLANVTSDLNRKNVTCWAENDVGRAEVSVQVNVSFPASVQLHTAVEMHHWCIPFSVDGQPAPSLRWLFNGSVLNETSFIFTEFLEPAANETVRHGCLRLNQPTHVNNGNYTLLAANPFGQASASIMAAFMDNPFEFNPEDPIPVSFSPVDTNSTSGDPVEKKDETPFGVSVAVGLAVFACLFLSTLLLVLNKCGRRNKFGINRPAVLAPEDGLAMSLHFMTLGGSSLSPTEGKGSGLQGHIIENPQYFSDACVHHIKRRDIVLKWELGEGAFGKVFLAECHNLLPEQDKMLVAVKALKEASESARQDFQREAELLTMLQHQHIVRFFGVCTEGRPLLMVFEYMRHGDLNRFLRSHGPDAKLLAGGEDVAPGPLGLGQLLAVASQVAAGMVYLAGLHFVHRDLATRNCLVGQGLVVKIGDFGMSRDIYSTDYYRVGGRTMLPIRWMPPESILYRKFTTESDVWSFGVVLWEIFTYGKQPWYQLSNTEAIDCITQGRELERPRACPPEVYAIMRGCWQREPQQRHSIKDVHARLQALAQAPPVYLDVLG
Sequence of BDNF/NT-3 growth factors receptor (Homo sapiens) (Q16620 32-822 limits assumed): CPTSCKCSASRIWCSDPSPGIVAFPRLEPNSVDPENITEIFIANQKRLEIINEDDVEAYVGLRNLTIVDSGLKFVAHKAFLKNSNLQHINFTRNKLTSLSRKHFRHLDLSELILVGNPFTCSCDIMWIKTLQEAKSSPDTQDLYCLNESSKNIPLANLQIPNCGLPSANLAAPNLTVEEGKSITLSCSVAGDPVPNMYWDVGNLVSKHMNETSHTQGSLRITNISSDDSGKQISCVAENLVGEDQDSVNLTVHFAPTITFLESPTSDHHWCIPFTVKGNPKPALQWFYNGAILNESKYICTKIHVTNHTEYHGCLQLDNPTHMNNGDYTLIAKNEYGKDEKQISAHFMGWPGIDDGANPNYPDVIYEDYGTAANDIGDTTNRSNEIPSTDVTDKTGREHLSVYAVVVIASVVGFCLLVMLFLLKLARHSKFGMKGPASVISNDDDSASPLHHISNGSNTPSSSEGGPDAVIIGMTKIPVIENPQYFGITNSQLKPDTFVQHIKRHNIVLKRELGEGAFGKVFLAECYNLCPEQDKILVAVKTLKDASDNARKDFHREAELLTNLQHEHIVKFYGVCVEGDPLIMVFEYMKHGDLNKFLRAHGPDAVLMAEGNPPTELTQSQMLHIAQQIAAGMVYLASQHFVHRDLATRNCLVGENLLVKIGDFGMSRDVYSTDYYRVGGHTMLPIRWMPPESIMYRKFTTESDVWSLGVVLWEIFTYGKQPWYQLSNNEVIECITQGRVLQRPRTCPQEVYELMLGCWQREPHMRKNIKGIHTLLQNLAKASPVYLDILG

| Structure (SMILES) | inhibition [1] [%] | inhibition [2] [%] | inhibition [3] [%] | inhibition [4] [%] | inhibition [5] [%] | inhibition [6] [%] | inhibition [7] [%] | inhibition [8] [%] | inhibition [9] [%] | inhibition [10] [%] | inhibition [11] [%] | inhibition [12] [%] | inhibition [13] [%] | inhibition [14] [%] | inhibition [15] [%] | inhibition [16] [%] | inhibition [17] [%] | inhibition [18] [%] | inhibition [19] [%] | inhibition [20] [%] |
| --- | --- | --- | --- | --- | --- | --- | --- | --- | --- | --- | --- | --- | --- | --- | --- | --- | --- | --- | --- | --- |
| COc1cc(Nc2nccc(-c3cnn4ncccc34)n2)cc(OC)c1 | 26.7 | 5.6 | 39.5 | 9.63 | 45.6 | 5.79 | 31.4 | 4.29 | 15.4 | 20.9 | 94.2 | 20.5 | 71 | 94.4 | 5.8 | 27.3 | 28.5 | 72.7 | 26.1 | – |
| COc1ccc2ncnc(Nc3ccc(OCc4ccccc4)cc3)c2c1 | 1.61 | 2.59 | 2.63 | -0.03 | 0.85 | 2.73 | 3.98 | -2.4 | 4.18 | 1.97 | 8.54 | 2.34 | 22 | 10.5 | 4.51 | 9.23 | 0.8 | 1.74 | 3.79 | 1.84 |
| Cc1cc(-c2ccccn2)cc(C)c1/C=C/c1cncc(-c2nn[nH]n2)c1 | 10 | 3.94 | 4.13 | 1.49 | 2.54 | 2.93 | 4.47 | -2.23 | 9.95 | 1.9 | 5.71 | 2.09 | 7.42 | 19.6 | 6.35 | 13.7 | -1.16 | 3.53 | 2.48 | 4.2 |
| ON=C1CCc2cc(-c3nc(C4CCNCC4)[nH]c3-c3ccncc3)ccc21 | -1.26 | -0.05 | -1.18 | -1.73 | -0.26 | 1.85 | 2.25 | -1.08 | 2.17 | -0.5 | 2.73 | 0.1 | 3.15 | 10.1 | 19.7 | 63.6 | 1.74 | 4.29 | 3.95 | -0.7 |
| c1ccc(Cc2nc3ccc(Nc4ncnc5ccccc45)cc3[nH]2)cc1 | 0.18 | 2.44 | 3.35 | -0.16 | 2.9 | 2.03 | 4.47 | -9.76 | 19 | 2.6 | 11.6 | 5.89 | 11 | 7.02 | 4.04 | 8.14 | 0.75 | 6.22 | 4.28 | 4.08 |
| NS(=O)(=O)c1cccc(Nc2cc(-c3ccc(F)cc3)n[nH]2)c1 | 19.2 | 4.73 | 26.1 | 6.62 | 27.9 | 3.74 | 3.31 | -3.9 | – | 1.29 | 8.81 | 3.89 | 3.74 | 0.46 | 4.31 | 16.5 | 1.41 | 4.93 | 16.9 | 0.7 |
| CN(C)C(=O)O[C@@H]1CN[C@@H](C#Cc2cc3ncnc(Nc4ccc(OCc5cccc(F)c5)c(Cl)c4)c3s2)C1 | -4.24 | -0.65 | -0.85 | 2.82 | 0.46 | 2.85 | 5.35 | 1.84 | 4.98 | 1.79 | 8.44 | 2.09 | 5.86 | 14 | 1.67 | 6.26 | 0.47 | 2.35 | 2.96 | 0.89 |
